# MARV entry inh – qHTS for inhibitors of binding or entry into cells for Marburg Virus; AID 540276, 2011; 300,000 tested, 1.8% active; Marburg virus pseudotyped entry inhibition, cell reporter; Potency, µM (highest dose often 37.8 µM), usual class: inhibitors; calls by dose curve; tested in HEK293 cells
# FMDV antiviral – High Throughput Screening for Foot and Mouth Disease Virus Antivirals; FMDV antiviral cell-based qHTS; Potency, µM (series often up to 57.9 µM), actives largely listed as inhibitors; 410,000 tested, 1.2% active; AID 1159524, 2015; calls by dose curve; tested in HEK293T cells; note: read-out not given here; nearly all actives have a fitted effect of over 45% in size
# Vaccinia Venus – qHTS for Stage-Specific Inhibitors of Vaccinia Orthopoxvirus: Venus Reporter Primary qHTS | Vaccinia virus Venus reporter expression, fluorescence | Potency, µM (top dose mostly 36.5 µM), actives largely listed as inhibitors | 330,000 tested, 0.46% active | AID 720580, 2013; calls by dose curve; tested in A549 cells; note: nearly all actives have a fitted effect of over 30% in size
# Lassa entry inh – qHTS for Inhibitors of binding or entry into cells for Lassa Virus | Lassa virus pseudotype entry inhibition, cell reporter | Potency, µM (series often up to 37.9 µM), most hits filed as inhibitors | 300,000 tested, 1.2% active | AID 540256, 2011; calls by dose curve; tested in HEK293 cells; note: nearly all actives have a fitted effect of over 50% in size
# VACV mCherry inh – qHTS for Stage-Specific Inhibitors of Vaccinia Orthopoxvirus: mCherry Reporter Primary qHTS; AID 720579, 2013; Potency, µM (highest dose often 36.5 µM), hits mostly inhibitors; Vaccinia virus mCherry reporter infection, fluorescence; 310,000 tested, 0.63% active; calls by dose curve; tested in A549 cells; note: nearly all actives have a fitted effect of over 35% in size
# HCV inhibitor – qHTS Assay for Inhibitors of Hepatitis C Virus (HCV); 340,000 tested, 3.4% active; Huh7.5.1 HCVcc-Cre infection, luciferase reporter, 44 h; Potency, µM (highest dose often 41.8 µM), actives largely listed as inhibitors; active = well fitted inhibition curve with a large enough effect; inconclusive = small, poorly fitted or top-dose-only effect, or another doubt; inactive = no such curve, though single readings can be large or run the other way
#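 A cell-based infection assay in which seeded cells (1,000 per well) receive test compound after 4 h, are inoculated with HCVcc-Cre at approximately 0.5 moi, and are incubated 44 h before luminescence detection.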
# Hits are given with their value; n = inactive; u = inconclusive; x = no result given; ! = not confirmed by another sample; [ ] = another dose, or the depositor's remark. The list is not random: actives were taken first. Their share in the collection is about 5.3%.
SMILES,MARV entry inh,FMDV antiviral,Vaccinia Venus,Lassa entry inh,VACV mCherry inh,HCV inhibitor
C=CCn1c2ccccc2c2nnc(SCCCn3c(=O)[nH]c4ccccc43)nc21,u,u,10µM,u,x,10µM
O=C(Nc1nc(-c2ccc(Br)cc2)ns1)c1ccccc1F,u,n,n,n,n,x
COc1ccc(OC)c(Nc2nc(-c3ccncc3)nc3ccccc23)c1,u,u,n,u,n,4.47µM
CCc1ccc(Nc2ccc3nonc3c2[N+](=O)[O-])cc1,n,n,n,n,n,n
CCC1CN(CC(=O)NCc2n[nH]c3c2CCCCC3)Cc2cc(OC)ccc2O1 (centres undefined),x,n,n,x,n,x
CCOc1ccccc1-c1nc(Cn2c(=O)cc(C)c3c(C)nn(-c4ccccc4)c32)c(C)o1,x,n,n,n,n,x
CCOC(=O)NNc1ccc2nonc2c1[N+](=O)[O-],11µM,n,n,u,n,u
C[C@@H]1O[C@H](O[C@H]2C[C@@H](O)[C@]3(CO)[C@H]4[C@H](O)C[C@]5(C)[C@@H](C6=CC(=O)OC6)CC[C@@]5(O)[C@H]4CC[C@]3(O)C2)[C@@H](O)[C@H](O)[C@H]1O,0.065µM,x,x,x,x,x
CCn1c(=O)n(CC)c2cc(N3CCCC3)c(NC(=O)c3ccc(C)c([N+](=O)[O-])c3)cc21,n,n,n,u,u,7.9µM
CCS(=O)(=O)c1ncc(Cl)c(C(=O)Nc2ccc(S(=O)(=O)N(C)c3ccccc3)cc2)n1,11µM,22µM,14µM!,u,n,u
Cc1nc2ccc(NC(=O)c3cc(S(=O)(=O)N4CCOCC4)ccc3C)cc2s1,u,u,u,n,x,u
Cc1nc(N2CCCCCC2)c2ccccc2n1,x,n,x,x,x,10µM
CCOC(=O)c1c(C)[nH]c(C(C)=O)c1C,n,n,x,n,x,n
CCN(CC)S(=O)(=O)c1ccc(N/N=C(\C)c2ccncc2)nc1,u,n,n,n,n,u
Cc1ccc(C(=O)C(C(=O)/C=C/c2ccccc2)=C2SCCCS2)cc1,u,11.2µM,u,22.4µM,u,u
O=C(C[C@H]1C/C=C\C[C@H](NC(=O)OCC2c3ccccc3-c3ccccc32)C(=O)O[C@H](c2ccccc2)CNC1=O)N[C@H](CO)Cc1ccccc1,x,n,12.6µM,x,10µM,n
COc1c2c(cc3c1C(NC(N)=O)[N+](C)(C)CC3)OCO2 (centres undefined),x,n,x,x,x,x
Cc1nn2c(NCc3ccccn3)c3c(nc2c1-c1ccccc1)CCC3,u,u,u,u,10µM,n
Cc1nn(CC(=O)NCCCN2CCCC2=O)c(C)c1[N+](=O)[O-],11.2µM,n,n,u,u,n
Cc1ccc(Cl)cc1NC(=O)COCc1cc(-c2ccco2)on1,x,n,n,n,n,x
CCOC(=O)c1c(C)oc2c1cc(O)c1ccccc12,n,n,n,n,n,32µM
Cc1ccc2nc(-c3ccc(NC(=O)C4CCCO4)cc3)[nH]c2c1 (centres undefined),u,n,x,8.2µM,x,n
O=C(Cn1ccc(NC(=O)OCc2ccccc2)nc1=O)NCCc1c[nH]c2ccccc12,x,n,n,x,n,2.8µM
Cc1[nH]c2ccccc2c1/C=N/NC(=O)C1CC1(c1ccccc1)c1ccccc1 (centres undefined),u,40µM,11µM,u,u,u
CCn1c(SCC(=O)N/N=C/c2ccc(C)s2)nc2ccccc21,2.6µM,n,n,n,u,u
SMILES,MARV entry inh,FMDV antiviral,Vaccinia Venus,Lassa entry inh,VACV mCherry inh,HCV inhibitor
Cc1ccc(N(CC(=O)N2CCCCCC2)S(C)(=O)=O)cc1,x,n,n,x,n,x
CNc1nc(N)c([N+](=O)[O-])c(NCc2ccccc2)n1,n,n,n,n,n,n
O=C1c2cccc3cc([N+](=O)[O-])cc(c23)C(=O)N1CCN1CCCC1,4µM,n,u,u,0.32µM,1.1µM
Cn1c(=O)c2sccc2n(Cc2cccc(Br)c2)c1=O,u,n,n,n,n,11µM
Cc1cc(Cl)ccc1OCc1n[nH]c(=S)n1C1CCCCC1,23µM,u,x,u,x,n
COC(=O)c1[nH]c2ccccc2c1NC(=O)CN1CCCCCC1,n,n,n,u,n,u
CC(=O)c1ccc(N2CCN(C(=O)Nc3ccc(Cl)cc3)CC2)cc1,n,n,n,n,n,u
CC(=O)Nc1ccc(/C=C/c2ccncc2)cc1,x,x,n,x,n,x

# High-throughput results: PubChem BioAssay, National Center for Advancing Translational Sciences (NCATS)
